HttQ103 aggreg = reduces HttQ103-GFP aggregates in PC12 cells | 1.1% of 220,000 active | PC12 HttQ103-GFP aggregates, Acumen cytometry, 40 h | Potency, µM (series often up to 46.1 µM), inactives show top-dose activity change, negative = inhibition, most hits filed as inhibitors | AID 1688; also: potency is read from the fitted curve at half-maximal effect; % is scaled to controls: 0 for no effect and ±100 for the full control effect; nearly all actives have a fitted effect of over 60% in size
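Quantitative HTS on tebufenozide-induced (100 nM) PC12 cells stably expressing polyQ103 Huntingtin exon 1–GFP. Reduction of bright GFP aggregates, detected by laser scanning cytometry after lysis, identified actives across the titration.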
NPSR antag = antagonists of human neuropeptide S receptor cAMP signaling; Q6W5P4; CHO-NPSR cells, cAMP TR-FRET, antagonist mode; Potency, µM (top dose mostly 38.3 µM), for inactives: at the highest dose activity change, negative = inhibition, usual class: inhibitors; 1% of 220,000 active; AID 1461; also: potency is read from the fitted curve at half-maximal effect; % is scaled to controls: 0 for no effect and ±100 for the full control effect; nearly all actives have a fitted effect of over 50% in size
ALOX12 inhib = inhibitors of human 12-lipoxygenase (ALOX12); purified 12-hLO, xylenol orange hydroperoxide absorbance; 0.12% of 150,000 active; Potency, µM (series often up to 57.1 µM), inactives show top-dose activity change, negative = inhibition, usual class: inhibitors; AID 1452; also: potency is read from the fitted curve at half-maximal effect; % is scaled to controls: 0 for no effect and ±100 for the full control effect; nearly all actives have a fitted effect of over 55% in size
Target sequence (P18054 whole entry, looked up): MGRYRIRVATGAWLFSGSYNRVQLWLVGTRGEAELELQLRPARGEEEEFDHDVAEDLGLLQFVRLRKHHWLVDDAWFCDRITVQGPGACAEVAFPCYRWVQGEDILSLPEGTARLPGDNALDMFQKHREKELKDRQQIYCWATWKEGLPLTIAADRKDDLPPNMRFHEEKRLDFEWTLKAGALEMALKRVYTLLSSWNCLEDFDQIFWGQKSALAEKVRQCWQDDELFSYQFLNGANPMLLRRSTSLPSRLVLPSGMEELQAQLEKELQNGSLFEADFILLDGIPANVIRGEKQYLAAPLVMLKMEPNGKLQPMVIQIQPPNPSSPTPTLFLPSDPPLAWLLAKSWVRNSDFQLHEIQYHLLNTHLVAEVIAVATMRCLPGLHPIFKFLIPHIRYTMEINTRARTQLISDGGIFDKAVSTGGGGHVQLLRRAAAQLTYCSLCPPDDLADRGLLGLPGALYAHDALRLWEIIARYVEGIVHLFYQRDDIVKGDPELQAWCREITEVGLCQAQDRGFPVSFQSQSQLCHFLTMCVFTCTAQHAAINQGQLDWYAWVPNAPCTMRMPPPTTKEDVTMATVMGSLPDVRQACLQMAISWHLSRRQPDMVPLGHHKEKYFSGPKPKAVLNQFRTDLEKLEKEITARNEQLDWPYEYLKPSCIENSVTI
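Xylenol orange chromogenic assay: hydroperoxide from 12hLO oxidises Fe(II), giving red-shifted Fe(III)-XO absorbance. Conditions: 150 nM enzyme, 40 uM arachidonic acid, 25 mM Hepes pH 7.0, 0.01% Triton X-100, 30 min, room temperature.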
PNC assembly inh = blocks assembly of the perinucleolar compartment; PC3M PTB-GFP, PNC prevalence imaging, 16 h; active compounds read low; activity change (PNC), negative = inhibition, % at 10 µM; 3.1% of 140,000 active;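 active = readout at or below -70, meaning at least 70% loss of cells showing the perinucleolar compartment, a nuclear body marking cancer cells; inconclusive = readout between -30 and a set limit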;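 also: plate controls were DMSO wells for no effect and camptothecin positive control wells for full effect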
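PC3M cells stably expressing PTB-GFP, 750–1000 cells/well, treated 16 h at 37 °C with compound (23 nl of library stock), in duplicate. After paraformaldehyde fixation and Hoechst stain, imaged at 20x; PNC prevalence scored by image analysis.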
HTT cytoprotect = protects HTT-Q103 PC12 cells, measured by ATP. PC12 HTT-Q103 induced, cytoprotection, ATP luminescence, 40 h. Potency, µM (doses to about 56.4 µM), for the others: cytoprotection (ATP increase), usual class: activators. 0.14% of 230,000 active. AID 1471; also: potency is read from the fitted curve at half-maximal effect; % of control where 0% means no effect; nearly all actives have a fitted effect of over 45% in size
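PC12 cells stably carrying ecdysone-inducible Htt exon 1 (Q103)–GFP were induced with 100 nM tebufenozide (final) alongside library compounds in a dose series. Cytoprotection was scored as retained ATP by ATPlite luminescence.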
IMPase inh = cell-permeable inhibitors of inositol monophosphatase (IMPase); inhibition (IP1 accumulation), % at 46.1 µM; CHO-M1 cells, IP1 accumulation, HTRF TR-FRET ratio; P97697; 120,000 tested, under 10 active; active = well fitted curve in the direction sought with a large enough effect in the signal ratio, not every such curve was filed as active; inconclusive = small, poorly fitted or top-dose-only effect, or a change in a side signal; inactive = no such curve, though single readings can be large or run the other way; the % refers to the signal ratio;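 also: cells stimulated with carbachol in lithium chloride buffer; plate controls were DMSO basal wells for no effect and reference inhibitor wells for full effect; higher means more IMPase inhibition seen as more IP1 and lower FRET ratio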
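In this qHTS, compounds (final up to 46 uM) act on CHO-M1 cells that are then activated through the M1 receptor with carbachol, in pH 7.4 buffer containing 50 mM LiCl, for 30 min. IP1 accumulation is quantified by the IP-One immunoassay.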
Numbers without * were called inactive; ? = inconclusive; · = no result shown; ! = repeats disagree; [ ] = another dose, or the depositor's remark. Most compounds without a hit are left out; they make up all but 3.3% or so of the library. Unless noted, calls follow the shape of the dose curve; as a rule, active = well fitted curve in the direction sought with a large enough effect; inconclusive = small, poorly fitted or top-dose-only effect, or another doubt; inactive = no such curve, though single readings can be large; an effect the other way counts as inactive or inconclusive.

SMILES	HttQ103 aggreg	NPSR antag	ALOX12 inhib	PNC assembly inh	HTT cytoprotect	IMPase inh
CC1(C(=O)O)NCCc2cc(O)c(O)cc21 (stereo not drawn)	·	·	·	·	-18%	·
CCc1ccc(C(=O)Nc2ccc(S(=O)(=O)Nc3nc(C)cc(C)n3)cc2)o1	-3%	-6%[46.1 µM]	6%	-107*	32%	7
COc1ccc(CSCCN)cc1Cl	-8%	0%[46.1 µM]	-1%	-96*	-23%[10 µM]	0
Nc1[nH]nc2nc3ccccc3cc12	-4%	-20%	·	·	22%	·
CCN1C(=O)C2C(C1=O)N1C(c3ccccc3)C3C(=O)N(CC)C(=O)C3N1C2c1ccccc1 (stereo not drawn)	5%	-1%[46.1 µM]	-6%	26	0%	-2
Cc1cccc(Oc2nc3ccccn3c(=O)c2/C=C(\C#N)C(=O)NC2CCS(=O)(=O)C2)c1 (stereo not drawn)	17%	-3%	-5%	-104*	-7%[10 µM]	·
Cc1cccc(N(C(=O)C(F)(F)F)C(C(=O)NC2CCCCC2)c2cccs2)c1 (stereo not drawn)	14%	-22%[46.1 µM]	-1%	3	-33%	4
C(=N\n1cnnc1)/c1ccc(OCc2ccccc2)cc1	0%	-6%[46.1 µM]	-3%	25	-22%	3
COCCCNC(=O)Cn1cnc2sc(C)c(S(=O)(=O)N3CCN(c4ncccn4)CC3)c2c1=O	-11%	-5%	·	·	-15%	·
COC(=O)NC(CCc1ccccc1)C(C(=O)OC)C(=O)OC (stereo not drawn)	·	·	29%	·	-55%	·
COc1ccccc1N1CCN(Cc2ccc(O)c3ncccc23)CC1	1.1µM*	4µM*	?	-6	-77%[10 µM]	9
COCCNC(=O)CN(c1ccc(OC)c(OC)c1)S(=O)(=O)c1ccc(C)cc1	-6%	-10%[46.1 µM]	-7%	-106*	19%	3
CCOC(=O)CSC1=NC(=O)/C(=C/c2ccc(OC)cc2)S1	-15%	-56%	-24%	-91*	-16%[10 µM]	·
CCCC(C)NC(=O)c1ccc(F)cc1 (stereo not drawn)	-14%	10%[46.1 µM]	6%	-82*	-13%	3
COC(=O)c1cc2cc(NS(=O)(=O)c3ccc(C)cc3)ccc2s1	11%	-15%[46.1 µM]	-19%	-100*	-4%[10 µM]	-8
FC(F)(F)c1cc(CN2CCCC3(CCNCC3)C2)cc(C(F)(F)F)c1	·	·	3%	·	-84%	·
Cc1cc(/C=N/n2c(COc3ccccc3)nc3ccccc3c2=O)c(O)c([N+](=O)[O-])c1	10µM*	-22%	-3%	22	41%[10 µM]	·
CCOC(=O)N1CC=C2C(C#N)=C(N)C(C#N)(C#N)[C@H](c3cccs3)C2C1 (stereo partly drawn)	24%	-5%[46.1 µM]	-5%	-100*	2%[10 µM]	4
COc1ccc(NC(=O)N2CC3(CCNCC3)C2)cc1	·	·	-2%	·	-14%	·
CCOC(=O)c1sc2nc(-c3ccco3)c3c(c2c1N)CC(C)(C)OC3	31%	10µM*	-28%	25	-31%	-6
N#CCCN(Cc1cccs1)C(=O)Nc1ccc(F)cc1	-25%[9.22 µM]	0%	·	·	8%[10 µM]	·
CC(C)=CC1C(CO)C1(C)C (stereo not drawn)	·	·	-6%	·	·	·
CCOC(=O)c1c(CN(CC)CC)oc2ccc(OC)cc12	10%	7%[46.1 µM]	4%	-100*	7%[10 µM]	-5
COC(=O)/C(C#N)=C/c1c(Oc2cccc(C)c2)nc2ccccn2c1=O	10%[9.22 µM]	4%	·	·	25%[10 µM]	·
OB(O)c1ccc(Cl)s1	·	·	4%	·	-2%	·
CC(C)=CC(=O)Nc1nnc(C)s1	25%	6%	0%	-108*	-4%[10 µM]	-1
COC(=O)c1ccccc1NC(=O)C1CCCN(S(=O)(=O)c2ccc(F)cc2)C1 (stereo not drawn)	-16%	-25%[46.1 µM]	8%	-89*	18%[10 µM]	-6
CCCCCCCCCCCCCCCC[N+](C)(C)CC	14µM*	·	·	·	-98%	·

Bioassay records: PubChem BioAssay, National Center for Advancing Translational Sciences (NCATS)
